In the library only some 2.3% were active in any assay of this set; here they are far more common.
BCLXL inh – inhibitors of human Bcl-xL | Q07817 | GST-Bcl-xL / FITC-Bim BH3 peptide fluorescence polarization | inhibition, % at 10.9 µM | 320,000 tested, 0.7% active | AID 2129;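 active means inhibition above the mean of all tested compounds plus 3 SD, cutoff set per campaign, cut at about 30% in these data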;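 further: 0% = DMSO wells and 100% = unlabeled Bim-BH3 peptide competitor; inhibitors lower millipolarization by displacing the labeled peptide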
Target sequence (Q07817 whole entry, looked up): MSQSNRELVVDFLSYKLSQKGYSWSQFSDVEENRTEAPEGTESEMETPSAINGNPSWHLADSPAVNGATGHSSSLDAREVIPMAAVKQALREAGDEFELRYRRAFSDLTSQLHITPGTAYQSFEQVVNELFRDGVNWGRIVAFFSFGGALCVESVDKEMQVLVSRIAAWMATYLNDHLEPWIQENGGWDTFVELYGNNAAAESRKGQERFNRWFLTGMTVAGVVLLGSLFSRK
Bim-Mcl-1 – disrupts Bim peptide binding to human Mcl-1; Q07820; Bead-based flow cytometry, Bim peptide-Mcl-1 binding; inhibition, % at 10 µM; 190,000 tested, 0.1% active; AID 1009; in the data active means inhibition above about 40%;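 further: 0% = no compound tracer wells and 100% = peptide blocker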
Target sequence (Q07820 whole entry, looked up): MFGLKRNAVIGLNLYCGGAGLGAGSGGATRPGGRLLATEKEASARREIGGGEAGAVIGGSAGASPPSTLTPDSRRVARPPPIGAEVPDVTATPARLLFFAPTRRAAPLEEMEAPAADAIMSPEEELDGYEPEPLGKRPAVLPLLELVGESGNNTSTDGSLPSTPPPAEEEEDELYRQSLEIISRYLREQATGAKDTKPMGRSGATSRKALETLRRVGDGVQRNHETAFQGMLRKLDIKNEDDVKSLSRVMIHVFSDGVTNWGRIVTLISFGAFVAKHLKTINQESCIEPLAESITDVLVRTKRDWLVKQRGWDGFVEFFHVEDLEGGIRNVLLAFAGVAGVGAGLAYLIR
MCL1 BIM primary – disrupts human MCL1 binding to BIM-BH3 peptide; GST-MCL1 / FITC-Bim-BH3 fluorescence polarization; inhibition, % at 10.9 µM; 320,000 tested, 0.68% active; AID 2057;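 active means inhibition above the mean inhibition of all tested compounds plus 3 SD, set per campaign, cut at about 40% in these data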;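 further: 0% = DMSO wells and 100% = unlabeled Bim-BH3 peptide control; higher means more loss of mP so more displacement of Bim peptide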
Mcl1 Noxa PPI – disrupts binding of human Mcl-1 to Noxa peptide; Q07820; TR-FRET Mcl-1/Noxa peptide binding, 2 h; inhibition, % at 21.7 µM; 220,000 tested, 1.5% active;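 active means compounds that cut the protein-peptide binding signal by more than 50% relative to plate controls in a single-dose test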;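 further: His-tagged Mcl-1 with rhodamine Noxa BH3 peptide and terbium anti-His antibody; 0% = Mcl-1 plus Noxa peptide wells and 100% = peptide-only wells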
Mcl1 Bid PPI – Mcl-1/Bid interaction inhibition | 220,000 tested, 0.97% active | Q07820 | TR-FRET Mcl-1/Bid-Dy647 peptide binding, 1536-well | AID 1021 | inhibition, % at 21.7 µM;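 active means compounds that cut the binding signal by more than half at the single screening dose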;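 further: His-tagged Mcl-1 with europium anti-His antibody binding Bid BH3 peptide; 0% = Mcl-1 plus peptide wells and 100% = peptide-only wells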
GLD-1 RNA inh – GLD-1-TGE RNA interaction inhibition (C. elegans). purified GLD-1 + fluorescein TGE RNA, fluorescence polarization. 320,000 tested, 0.44% active. Q17339. AID 2280. inhibition, % at 5.96 µM;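 active means percent inhibition above a per-plate cutoff, the plate mean of test compounds plus 3 SD, cut at about 30% in these data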;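 further: 0% = DMSO wells with GLD-1 and probe and 100% = wells lacking GLD-1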
An asterisk follows results filed as active; · = not tested or not shown.

SMILES	BCLXL inh	Bim-Mcl-1	MCL1 BIM primary	Mcl1 Noxa PPI	Mcl1 Bid PPI	GLD-1 RNA inh
Cc1cccc(N2C(=O)NC(=O)/C(=C\C=C\c3ccco3)C2=O)c1	1.6	·	-24.4	23.2	-33.0	6.0
N#CC(C#N)=NNc1ccc(S(N)(=O)=O)cc1	16.4	·	20.2	87.9*	-149.6	1.0
CN(C)c1ccc(/C=C/C=C2/C(=O)NC(=O)N(c3ccccc3)C2=O)cc1	·	1.0	·	58.2*	51.5*	·
O=C1NC(=O)N(c2ccccc2)C(=O)/C1=C/C=C/c1ccco1	14.2	·	-2.9	-3.8	-47.1	12.1
O=P(O)(O)C#Cc1ccccc1	·	-4.0	·	12.2	96.4*	·
COc1ccc(N/N=C/c2c(O)n(-c3cccc(C)c3)c(=O)[nH]c2=O)cc1	40.1*	0.0	36.4	20.7	-65.7	-8.3
COc1ccc(CN2C(=O)NC(=O)/C(=C/c3ccc([N+](=O)[O-])o3)C2=O)cc1	·	1.0	·	94.8*	34.5	·
C=C1C2C[C@@]3([C@@H]1O)[C@@H](C[C@@H]2O)[C@@]12C4[C@@H]3C[C@@H]1[C@@](C)(CC[C@@H]2O)CN4CC	5.7	·	3.8	·	·	5.7
C=CCN1C(=O)/C(=C/c2ccc(Br)s2)C(=O)NC1=S	5.9	·	27.8	·	·	-26.7
Cc1cc(OCCN2CC2)c2ccccc2n1	-0.6	·	-0.8	-7.2	-25.2	-0.4
CCN1C(=O)/C(=C\c2ccc([N+](=O)[O-])s2)C(=O)NC1=S	·	2.0	·	93.7*	31.9	·
Cc1ccc(-n2c(O)c(/C=N/Nc3ccccc3)c(=O)[nH]c2=O)cc1C	2.2	·	2.6	19.4	-32.5	-0.8
CCCOP(=O)(OCCC)C(NC(=O)c1ccccc1)=C(Cl)Cl	4.5	0.0	4.4	-8.1	90.8*	-0.8
O=C1c2ccccc2C(=O)N1Cc1nc2ccccc2c(=O)n1-c1cccnc1	-3.3	-1.0	0.3	40.0	73.5*	4.8
CCOS(C)(=O)=O	-2.2	·	-13.7	·	·	2.0
Cc1cc(N2CCCCC2)ccc1C=C1C(=O)N(C)C(=S)N(C)C1=O	-14.1	-4.0	-32.0	68.4*	-12.1	-8.8
C=C(c1ccccc1)P(=O)(O)O	-1.3	-5.0	-4.2	29.7	13.6	2.8
Cc1cc(C(=O)OCC(=O)Nc2ccc(F)cc2)c(C)n1C1CC1	1.8	·	-7.2	·	·	3.2
COc1ccc(P2(=O)Nc3ccccc3N2)cc1	61.7*	3.0	51.8*	42.0	-100.7	14.7
Cc1ccc(-c2nc(N(C)C3CCN(C)CC3)c3ccccc3n2)cc1	4.4	-2.0	2.8	62.9*	7.1	5.0
Cc1ccc(-c2nc(CS(=O)CC(=O)N3CCC4(CC3)OCCO4)c(C)o2)cc1 (stereo unspecified)	1.2	2.0	-2.5	-22.1	85.4*	11.4
Cc1cc(OCC(=O)N2CCC(C(=O)O)(c3ccccc3)CC2)c2c(C)c(C)c(=O)oc2c1	3.2	·	-0.4	·	·	2.5
COc1ccc(CN2CCN(Cc3ccccc3F)CC2)cc1	0.5	·	0.8	·	·	3.5
CC1=Nc2ccccc2/C1=C/c1c(O)[nH]c(=O)[nH]c1=O	-3.4	·	2.5	·	·	2.8
O=c1[nH]c(O)c(/C=C2/C=CC(c3cc(Cl)ccc3Cl)=N2)c(=O)[nH]1	-42.2	·	-66.5	25.9	66.6*	-117.9
SMILES	BCLXL inh	Bim-Mcl-1	MCL1 BIM primary	Mcl1 Noxa PPI	Mcl1 Bid PPI	GLD-1 RNA inh
CC(C)(C)N1C(=O)NC(=O)/C(=C\c2ccc3c(c2)CCN3CCCCl)C1=O	-8.8	·	-13.9	23.8	-53.9	7.7
COC(=O)C1=C(c2cccc(OC)c2OC)C[C@@H]2CC[C@H]1N2C(=O)NCc1ccc(C(F)(F)F)cc1	2.9	·	-5.7	·	·	4.7
CCN1C(=O)/C(=C/c2ccc3c(c2)CCN3CCCCl)C(=O)NC1=S	14.9	-2.0	26.3	80.9*	-73.2	3.2
Cc1ccc(-c2ccc(=O)n(CC(=O)N3CCC4(CC3)OCCO4)n2)cc1	5.1	-3.0	2.1	19.2	4.0	-1.6
C[N+]1(C)C2CC(OC(=O)[C@H](CO)c3ccccc3)CC1C1OC12 (stereo partly specified)	6.9	·	7.7	·	·	-3.3
c1cncc(C2Nc3cccc4cccc(c34)N2)c1	19.3	·	26.2	79.1*	-97.2	6.7
Cc1ccc(-n2nc(C)cc2NC(=O)COc2cc(C)cc3oc(=O)c4c(c23)CCC4)cc1	-1.0	-1.0	-0.1	106.0*	5.7	6.7
CCC1=Nc2cc(C(=O)N3CCC4(CC3)OCCO4)ccc2Sc2ccc(C)cc21	2.5	·	1.2	·	·	4.1
O=C1CCCC2=C1C(c1cccnc1)Nc1ccccc1N2 (stereo unspecified)	1.5	-3.0	3.9	-8.3	-22.6	9.2
COc1cc(N2CCOCC2)ccc1C=C1C(=O)NC(=O)NC1=O	0.0	42.0*	-10.6	2.5	-45.2	4.1
CCn1nc(-c2ccccc2)nc2c(=O)n(C)c(=O)nc1-2	136.0*	5.0	148.3*	-8.8	-20.2	128.3*
O=C(C[N+]12CCC(CC1)C(CO)C2)c1ccc(Br)cc1 (stereo unspecified)	4.5	·	2.2	·	·	5.8
CNC(=O)OCc1n(C)cc[n+]1C	-12.9	-4.0	-21.2	-18.1	87.1*	12.2
CC(Cc1ccccc1)NCC(=O)Nc1cc(N(C)C)nc2ccccc12 (stereo unspecified)	1.3	·	6.8	28.9	72.2*	6.8
CN1CC(C(=O)c2cccc(C(F)(F)F)c2)C(c2ccc(Cl)cc2)C1 (stereo unspecified)	9.8	·	10.3	·	·	-1.4
Cc1cc(OCC(=O)N2CCC(C(N)=O)CC2)c2c3c(c(=O)oc2c1)CCCC3	-3.9	·	1.2	·	·	3.1
Cc1cc(Oc2cc(NN3CCCCC3)c([N+](=O)[O-])cc2[N+](=O)[O-])ccc1[N+](=O)[O-]	3.5	·	12.0	·	·	2.9
O=C1NC(=O)N(Cc2ccco2)C(=O)/C1=C/C=C/c1ccco1	0.4	·	-7.5	52.4*	-52.4	-1.2
O=C1NC(=S)N(c2ccc(F)cc2)C(=O)/C1=C\c1ccoc1	·	0.0	·	79.0*	37.4	·
O=C1NC(=S)N(C2CC2)C(=O)/C1=C/c1ccc2c(c1)CCN2CCCCl	17.1	-1.0	17.2	109.5*	88.0*	4.2
c1ccc2c(c1)CNc1ccccc1O2	5.0	0.0	8.0	2.2	-39.5	7.5
CN1CCC(N(C)c2ncnc3ccc(Br)cc23)CC1	·	0.0	·	47.9	-8.8	·
CN1c2ccccc2Oc2ccccc21	4.2	-5.0	9.6	68.6*	-11.3	-6.4
CC(C)CNC(=O)/C=C/C=C/CCCCCC/C=C/c1ccc2c(c1)OCO2	·	·	·	·	·	11.7
Cc1cccc(N2C(=O)NC(=O)/C(=C/c3ccc([N+](=O)[O-])o3)C2=O)c1	32.8*	-2.0	47.5*	71.9*	28.1	-8.5
CN(C)CCSC1c2ccccc2CSc2ccccc21 (stereo unspecified)	3.9	·	1.4	·	·	1.4
CCCCOc1ccc(CC2C(=O)N(C)C(=O)N(C)C2=O)cc1	-5.4	-2.0	-7.6	26.0	72.5*	0.8
O=c1cccc2n1CC1CNC[C@H]2C1	9.7	·	10.8	·	·	-1.1
